Experimental data published in PubChem BioAssay.
Active and inactive are the calls of the source.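 Rule for the calls, unless noted: active = fluorescence slope higher than the sample average by over 3 SD (cut at about -0.22 in these data, passing the limit was not always enough); inactive = the rest.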

Columns and labels:
[1] = inhibitors of TNFa-induced NFkB p65 translocation, primary screen, imaging, HUVEC, MLSMR starter and 10KST1 sets (AID 438;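 active = inhibition above 20% together with a positive visual image hit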;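 note: compound added about 3h40 before a 20 min TNFalpha stimulation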;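 for inhibition: signal is the nuclear over cytoplasmic p65 intensity ratio per well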); details: HUVEC TNFa-induced p65 nuclear translocation; cell count: measured here: nuclei count (cytotoxicity indicator), at 2.08 µM; inhibition: at 2 µM, stronger effect = higher value, 0% TNFa-plus-vehicle, 100% no-TNFa wells
[2] = inhibitors of mutant huntingtin aggregation, primary screen, imaging, exon1htt(103Q)mCFP cells, high-content imaging (AID 483;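 active = visual image review flags a hit and inhibition of aggregation exceeds 20%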;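 note: compound exposure lasted 3 days before fixation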;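 for nuclei count: percent of the per-plate median nuclei count of sample wells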); details: exon1htt(103Q)mCFP cell line, aggregate imaging, at 2 µM; inhibition of aggregation: stronger effect = higher value; nuclei count: measured here: cell count, toxicity
[3] = inhibitors of E-selectin induction by TNFa, primary screen, imaging, HUVEC, immunofluorescence, MLSMR starter and 10KST1 sets (AID 487;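 active = visually confirmed hit in the image check and inhibition above 20%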;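 for inhibition: signal is fraction of cell area covered by stained E-selectin grains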;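 for nuclei count: 100% = median nuclei count of all wells on the same plate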); details: HUVEC TNFalpha-induced E-selectin immunofluorescence imaging, at 2 µM; inhibition: stronger effect = higher value; nuclei count: measured here: cell number, toxicity
[4] = biological target: Voltage-gated potassium channel subunit beta-2 (Rattus norvegicus) (UniProt P62483); assay: KvBeta enzyme negative modulators, primary screen, biochemical, NADPH fluorescence (AID 622); details: recombinant KvBeta, 4-cyanobenzaldehyde reduction, at 10 µM, stronger effect = higher value;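 note: slope of raw intensity against log time taken from 70 to 1610 s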
[5] = biological target: Voltage-gated potassium channel subunit beta-2 (Rattus norvegicus) (UniProt P62483); assay: KvBeta positive modulators, primary screen, biochemical, NADPH fluorescence (AID 623;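 active = NADPH fluorescence slope more negative than the mean of all samples by about 3 SD, 99.7% confidence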;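 note: fluorescence intensity change per second fitted from 20 to 320 s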); details: Recombinant KvBeta, NADPH fluorescence decrease slope, 10 min; at 10 µM; stronger effect = lower value
[6] = biological target: Alpha-2C adrenergic receptor (Homo sapiens) (UniProt P18825); assay: modulators of alpha2C/GIRK thallium flux, primary screen, cell-based, HEK293 alpha2C/GIRK1/2 (AID 624;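 active = fluorescence slope after compound addition differing from the mean of all screened samples at 99.7% confidence, in either direction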;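 note: slope of fluorescence ratio to pre-addition baseline per second over 15 to 24 s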); details: thallium flux BTC fluorescence, at 10 µM, actives lie on both sides
[7] = inhibitors of Sendai virus-induced IRF3 signaling, primary screen, TLR/RLR signaling modifier project, cell-based, Sendai virus stimulus, luciferase, 10K MLSCN set (AID 602276;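 active = inhibition at or above 50% at 10 µM; inactive = inhibition below 50%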;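 note: firefly luciferase from ISG56 promoter only with Renilla not read in this screen; 0% = Sendai virus plus DMSO and 100% = medium plus DMSO without virus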); details: HEK293 RL24 IRF3 luciferase reporter, at 10 µM, stronger effect = higher value
[8] = inhibitors of poly I:C-induced TLR3 signaling, primary screen, cell-based, poly I:C stimulus, luciferase, 10K MLSCN set (AID 602277;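 active = inhibition of the reporter signal at or above 50%; inactive = inhibition below 50%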); details: HEK293-TLR3 RL24 IRF3 luciferase reporter, at 10 µM, stronger effect = higher value

Sequence of Alpha-2C adrenergic receptor (Homo sapiens) (P18825 whole entry, looked up): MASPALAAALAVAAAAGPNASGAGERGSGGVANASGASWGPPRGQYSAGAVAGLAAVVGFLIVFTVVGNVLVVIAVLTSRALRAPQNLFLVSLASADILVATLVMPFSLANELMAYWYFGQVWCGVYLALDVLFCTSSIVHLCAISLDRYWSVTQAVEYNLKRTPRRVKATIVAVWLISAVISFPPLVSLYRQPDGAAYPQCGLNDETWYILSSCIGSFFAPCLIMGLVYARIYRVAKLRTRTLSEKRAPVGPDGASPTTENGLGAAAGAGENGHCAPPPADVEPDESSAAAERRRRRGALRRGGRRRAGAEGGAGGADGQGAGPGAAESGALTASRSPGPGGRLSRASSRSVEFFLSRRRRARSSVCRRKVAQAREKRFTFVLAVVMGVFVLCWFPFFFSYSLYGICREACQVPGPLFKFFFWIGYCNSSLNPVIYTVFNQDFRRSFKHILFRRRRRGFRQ
Sequence of Voltage-gated potassium channel subunit beta-2 (Rattus norvegicus) (P62483 whole entry, looked up): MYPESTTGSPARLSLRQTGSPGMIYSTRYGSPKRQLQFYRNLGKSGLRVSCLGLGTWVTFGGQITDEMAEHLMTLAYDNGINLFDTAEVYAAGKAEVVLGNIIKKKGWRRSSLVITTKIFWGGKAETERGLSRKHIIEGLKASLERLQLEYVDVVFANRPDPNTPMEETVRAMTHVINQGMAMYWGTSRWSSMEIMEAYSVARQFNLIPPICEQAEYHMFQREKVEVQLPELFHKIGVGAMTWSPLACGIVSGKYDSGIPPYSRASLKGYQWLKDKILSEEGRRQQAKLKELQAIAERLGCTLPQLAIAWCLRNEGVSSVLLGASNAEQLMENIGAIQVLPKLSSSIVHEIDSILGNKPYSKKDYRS

Compound	cell count [1]	inhibition [1]	inhibition of aggregation [2]	nuclei count [2] [%]	inhibition [3]	nuclei count [3] [%]	fluorescence slope [4]	NADPH fluorescence slope [5]	slope [6]	inhibition [7]	inhibition [8]
O=C(CSc1nc(O)cc(=O)n1-c1ccccc1)N1CCCCC1	635	-8.1% (inactive)	-16.4% (inactive)	103	-85.5% (inactive)	109	-0.536 (inactive)	-5.1e-05 (inactive)	0.00543 (inactive)	12.3% (inactive)	21% (inactive)
Fc1cccc(-c2cc3nc4c(c(N5CCN(c6cnccn6)CC5)n3n2)CCCC4)c1	468	-3.1% (inactive)	-5.2% (inactive)	101	-80.1% (inactive)	100	-0.622 (inactive)	-2.7e-05 (inactive)	0.00757 (inactive)	-15.7% (inactive)	-16.1% (inactive)
CC(=O)c1c(O)cc(C)n(Nc2nc(C)cc(C)n2)c1=O	625	-12.1% (inactive)	-23.4% (inactive)	91.3	28.7% (inactive)	91.8	-0.343 (inactive)	-5.3e-05 (inactive)	0.00406 (inactive)	-1.56% (inactive)	-18.7% (inactive)
COc1cc2c(cc1OC)CN(C(=O)CSc1nnc3scc(-c4ccccc4)n13)CC2	548	-0.3% (inactive)	12.8% (inactive)	98.2	-28.8% (inactive)	109	-0.515 (inactive)	-2.7e-05 (inactive)	0.00728 (inactive)	1.32% (inactive)	16.8% (inactive)
Cc1cc(C)n2nc(SCC(=O)N(C)c3ccccc3)nc2n1	370	-5.3% (inactive)	-25.2% (inactive)	115	-24.2% (inactive)	103	-0.462 (inactive)	-4.2e-05 (inactive)	0.0068 (inactive)	5.25% (inactive)	24.1% (inactive)
CC(C)(C)n1nnnc1CN(Cc1ccco1)Cc1cc2cc3c(cc2[nH]c1=O)OCO3	667	13.3% (inactive)	-11.2% (inactive)	108	-53.9% (inactive)	130	-0.401 (inactive)	-5.7e-05 (inactive)	0.00513 (inactive)	15.5% (inactive)	16% (inactive)
N#Cc1nc(COc2ccccc2Cl)oc1N1CCCCCC1	577	1.1% (inactive)	-17.4% (inactive)	92.6	17.1% (inactive)	102	-0.431 (inactive)	-5e-05 (inactive)	0.00512 (inactive)	0.19% (inactive)	0.00693% (inactive)
COCC(C)NC(=O)CCS(=O)(=O)c1nc(-c2ccc(OC)cc2)cc(C(F)(F)F)n1 (stereo not given)	638	7.9% (inactive)	2.6% (inactive)	96.3	-37.9% (inactive)	192	-0.323 (inactive)	-2.1e-05 (inactive)	0.00386 (inactive)	17.7% (inactive)	1.39% (inactive)
Cc1nc2oc3c(NCc4ccccn4)ncnc3c2c2c1COC(C)(C)C2	366	-2.9% (inactive)	2.7% (inactive)	78.1	-75.4% (inactive)	117	-0.431 (inactive)	-4.2e-06 (inactive)	0.00661 (inactive)	9.92% (inactive)	12.7% (inactive)
Cc1cc(C)c2c(n1)nn1c(NCCCN3CCOCC3)cc(C)nc21	484	-4.5% (inactive)	11.5% (inactive)	119	-19.1% (inactive)	114	-0.509 (inactive)	-1.9e-05 (inactive)	0.00545 (inactive)	8.42% (inactive)	21.2% (inactive)
